From PubChem BioAssay (NCATS)
Inconclusive results are not listed. Calls of active or inactive are those of the source. Calls come from the whole dose curve; as a rule, active = well fitted inhibition curve with a large enough effect; inconclusive = small, poorly fitted or top-dose-only effect; inactive = flat fitted curve, though single readings scatter.

Test system: P94_40
Assay: qHTS profiling for inhibitors of Plasmodium falciparum proliferation (AID 504749);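 note: 0% = DMSO vehicle and full inhibition = artemisinin control; nearly all actives have a fitted effect of over 60% in size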
Conditions: P. falciparum in erythrocytes, SYBR Green DNA, 72 h; series mostly up to 28.7 µM; activity, negative = inhibition: at the top concentration
Summary of the method: (§1)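 Quantitative HTS: compounds pinned into medium, infected erythrocytes added (0.3% parasitemia, 2.5% hematocrit), 72 h culture at 37 C under 5% CO2. Saponin/Triton lysis with SYBR Green I, overnight RT, then fluorescence read.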

SMILES	activity, negative = inhibition
CCN(Cc1ccncc1)C(=O)C(CO)c1ccccc1 (centres undefined)	3.82% (inactive)
NC(=O)c1cn(Cc2c(F)cccc2F)nn1	11.2% (inactive)
CCCCCN(CCCCC)C(=O)C(CCC(=O)O)NC(=O)c1ccc(Cl)c(Cl)c1 (centres undefined)	3.16% (inactive)
O=C1CC2(CCCC2)CC(=O)N1CCCCN1CCN(c2ncccn2)CC1	-16% (inactive)
NC(Cc1ccc(Cl)cc1)C(=O)O (centres undefined)	14.2% (inactive)
CCCN(CCC)CCc1cccc2c1CC(=O)N2	2.2% (inactive)
O=C(O)CN(CCOCCOCCN(CC(=O)O)CC(=O)O)CC(=O)O	3.26% (inactive)
CCN(CC)CCNC(=O)c1ccc(NC(C)=O)cc1	5.61% (inactive)
O=C(O)CCCCCCCC(=O)O	19% (inactive)
CC(=O)OCC1=C(C(=O)O)N2C(=O)[C@@H](NC(=O)Cc3cccs3)[C@H]2SC1	23.4% (inactive)
CNC1(C)C2CCC(C2)C1(C)C (centres undefined)	4.24% (inactive)
Cc1scc2c1N(C(=O)CN1CCN(C)CC1)c1ccccc1NC2=O	0.496% (inactive)
CCCOc1ccccc1-c1nc2n[nH]nc2c(=O)[nH]1	-0.209% (inactive)
CC(C)NNC(=O)c1ccncc1	-21.3% (inactive)
Nc1c2c(nc3ccccc13)CCCC2O (centres undefined)	10.8% (inactive)
NC(=O)c1ncn([C@@H]2O[C@H](CO)[C@@H](O)[C@H]2O)c1O	14.9% (inactive)
Cc1nc2c([nH]1)c(=O)n(C)c(=O)n2Cc1ccco1	-3.47% (inactive)
Cc1cc(C)c(/C=C2\C(=O)Nc3ccccc32)[nH]1	4.78% (inactive)
CCn1cc(C(=O)O)c(=O)c2cc3c(cc21)OCO3	1.95% (inactive)
CC(=O)Nc1nnc(S(N)(=O)=O)s1	-9.45% (inactive)
NC(=Nc1ccccc1)Nc1ccccc1	-11.3% (inactive)
FC(F)(F)c1ccccc1-n1ccnc1	11.6% (inactive)
CCCCOCCOCCOCc1cc2c(cc1CCC)OCO2	11.4% (inactive)
CCN1CCc2nc(N)oc2CC1	7.87% (inactive)
O=C(CCNNC(=O)c1ccncc1)NCc1ccccc1	14.8% (inactive)
C[N+](C)(C)CCOC(=O)CCC(=O)OCC[N+](C)(C)C	4.04% (inactive)
CN(C)CCOC(=O)COc1ccc(Cl)cc1	-9.44% [at 12.8 µM] (inactive)
NC/C=C/C(=O)O	1.98% (inactive)
CCN(CC)CC(=O)Nc1c(C)cccc1C	19% (inactive)
CCN1CCC[C@H]1CNC(=O)c1c(O)c(Cl)cc(Cl)c1OC	8.84% (inactive)

Test system: PAD
Assay: as above
Conditions: P. falciparum in erythrocytes, SYBR Green DNA, 72 h; series mostly up to 28.7 µM; activity, negative = inhibition: at the top concentration
Summary of the method: as §1

SMILES	activity, negative = inhibition
CCN(Cc1ccncc1)C(=O)C(CO)c1ccccc1 (centres undefined)	0.949% (inactive)
NC(=O)c1cn(Cc2c(F)cccc2F)nn1	12.7% (inactive)
CCCCCN(CCCCC)C(=O)C(CCC(=O)O)NC(=O)c1ccc(Cl)c(Cl)c1 (centres undefined)	10.7% (inactive)
O=C1CC2(CCCC2)CC(=O)N1CCCCN1CCN(c2ncccn2)CC1	-10.8% (inactive)
NC(Cc1ccc(Cl)cc1)C(=O)O (centres undefined)	5.03% (inactive)
CCCN(CCC)CCc1cccc2c1CC(=O)N2	0.842% (inactive)
O=C(O)CN(CCOCCOCCN(CC(=O)O)CC(=O)O)CC(=O)O	6.53% (inactive)
CCN(CC)CCNC(=O)c1ccc(NC(C)=O)cc1	4.82% (inactive)
O=C(O)CCCCCCCC(=O)O	9.52% (inactive)
CC(=O)OCC1=C(C(=O)O)N2C(=O)[C@@H](NC(=O)Cc3cccs3)[C@H]2SC1	11.1% (inactive)
CNC1(C)C2CCC(C2)C1(C)C (centres undefined)	13.2% (inactive)
Cc1scc2c1N(C(=O)CN1CCN(C)CC1)c1ccccc1NC2=O	10.4% (inactive)
CCCOc1ccccc1-c1nc2n[nH]nc2c(=O)[nH]1	-20.4% (inactive)
CC(C)NNC(=O)c1ccncc1	-8.92% (inactive)
Nc1c2c(nc3ccccc13)CCCC2O (centres undefined)	6.41% (inactive)
NC(=O)c1ncn([C@@H]2O[C@H](CO)[C@@H](O)[C@H]2O)c1O	13.7% (inactive)
Cc1nc2c([nH]1)c(=O)n(C)c(=O)n2Cc1ccco1	-1.99% (inactive)
Cc1cc(C)c(/C=C2\C(=O)Nc3ccccc32)[nH]1	8.45% (inactive)
CCn1cc(C(=O)O)c(=O)c2cc3c(cc21)OCO3	3.65% (inactive)
CC(=O)Nc1nnc(S(N)(=O)=O)s1	-4.2% (inactive)
NC(=Nc1ccccc1)Nc1ccccc1	-17.2% (inactive)
FC(F)(F)c1ccccc1-n1ccnc1	11.3% (inactive)
CCCCOCCOCCOCc1cc2c(cc1CCC)OCO2	16.6% (inactive)
CCN1CCc2nc(N)oc2CC1	7.54% (inactive)
O=C(CCNNC(=O)c1ccncc1)NCc1ccccc1	7.06% (inactive)
C[N+](C)(C)CCOC(=O)CCC(=O)OCC[N+](C)(C)C	18.6% (inactive)
CN(C)CCOC(=O)COc1ccc(Cl)cc1	24.6% [at 12.8 µM] (inactive)
NC/C=C/C(=O)O	9.71% (inactive)
CCN(CC)CC(=O)Nc1c(C)cccc1C	15.1% (inactive)
CCN1CCC[C@H]1CNC(=O)c1c(O)c(Cl)cc(Cl)c1OC	4.43% (inactive)

Test system: PC15
Assay: as above
Conditions: P. falciparum in erythrocytes, SYBR Green DNA, 72 h; series mostly up to 28.7 µM; activity, negative = inhibition: at the top concentration
Summary of the method: as §1

SMILES	activity, negative = inhibition
CCN(Cc1ccncc1)C(=O)C(CO)c1ccccc1 (centres undefined)	3.39% (inactive)
NC(=O)c1cn(Cc2c(F)cccc2F)nn1	3.97% (inactive)
CCCCCN(CCCCC)C(=O)C(CCC(=O)O)NC(=O)c1ccc(Cl)c(Cl)c1 (centres undefined)	6.78% (inactive)
O=C1CC2(CCCC2)CC(=O)N1CCCCN1CCN(c2ncccn2)CC1	-7.96% (inactive)
NC(Cc1ccc(Cl)cc1)C(=O)O (centres undefined)	9.61% (inactive)
CCCN(CCC)CCc1cccc2c1CC(=O)N2	12.6% (inactive)
O=C(O)CN(CCOCCOCCN(CC(=O)O)CC(=O)O)CC(=O)O	0.758% (inactive)
CCN(CC)CCNC(=O)c1ccc(NC(C)=O)cc1	2.56% (inactive)
O=C(O)CCCCCCCC(=O)O	13.1% (inactive)
CC(=O)OCC1=C(C(=O)O)N2C(=O)[C@@H](NC(=O)Cc3cccs3)[C@H]2SC1	11.2% (inactive)
CNC1(C)C2CCC(C2)C1(C)C (centres undefined)	-7.3% (inactive)
Cc1scc2c1N(C(=O)CN1CCN(C)CC1)c1ccccc1NC2=O	6.47% (inactive)
CCCOc1ccccc1-c1nc2n[nH]nc2c(=O)[nH]1	3.91% (inactive)
CC(C)NNC(=O)c1ccncc1	1.62% (inactive)
Nc1c2c(nc3ccccc13)CCCC2O (centres undefined)	-3.49% (inactive)
NC(=O)c1ncn([C@@H]2O[C@H](CO)[C@@H](O)[C@H]2O)c1O	3.78% (inactive)
Cc1nc2c([nH]1)c(=O)n(C)c(=O)n2Cc1ccco1	5.68% (inactive)
Cc1cc(C)c(/C=C2\C(=O)Nc3ccccc32)[nH]1	4.75% (inactive)
CCn1cc(C(=O)O)c(=O)c2cc3c(cc21)OCO3	12.6% (inactive)
CC(=O)Nc1nnc(S(N)(=O)=O)s1	-6.93% (inactive)
NC(=Nc1ccccc1)Nc1ccccc1	-28.5% (inactive)
FC(F)(F)c1ccccc1-n1ccnc1	13.1% (inactive)
CCCCOCCOCCOCc1cc2c(cc1CCC)OCO2	-1.99% (inactive)
CCN1CCc2nc(N)oc2CC1	6.52% (inactive)
O=C(CCNNC(=O)c1ccncc1)NCc1ccccc1	6.58% (inactive)
C[N+](C)(C)CCOC(=O)CCC(=O)OCC[N+](C)(C)C	11.5% (inactive)
NC/C=C/C(=O)O	0.633% (inactive)
CCN(CC)CC(=O)Nc1c(C)cccc1C	4.35% (inactive)
CCN1CCC[C@H]1CNC(=O)c1c(O)c(Cl)cc(Cl)c1OC	8.58% (inactive)
